Results on 10 molecules are retold here after the supplement of paper PMC13380429.

Unmarked numbers belong to inactive results.

The test system of the assay is Vero E6 infected with SARS-CoV-2. Description: inhibition of SARS-CoV-2 cytopathic effect; higher = more antiviral protection, active = above 15. To be noted: 48 h. For orientation: Protection from cytopathic effect is a common read-out in antiviral testing.

For the molecule `Cn1c(N2CCCCS2(=O)=O)nc(C(=O)NCc2ccc(F)cc2)c(O)c1=O`, the “inhibition of SARS-CoV-2 cytopathic effect” value (“inhibition” for short) (1 nM) was -0.4%; the “inhibition” value (8.33 nM) was -1.76%; the “inhibition” value (100 nM) was -4.2%; the “inhibition” value (833.33 nM) is -0.06%; the “inhibition” value (10000 nM) was -1.72%.

On to `O=C(CCCN1CCC2(CC1)C(=O)N(Cc1cccc(F)c1)CN2c1ccccc1)c1ccc(F)cc1` [3'-fluorobenzylspiperone], for which the “inhibition” value reads like this: (1 nM) 1.1%; (8.33 nM) 1.76%; (100 nM) 1.3%; (833.33 nM) 4.46%; (10000 nM) 71.7% (active).

For the molecule `COc1ccc(-c2csc(NC(=O)[C@H]3CCCCN3S(=O)(=O)c3ccc(C)cc3)n2)cc1`, the “inhibition” value is, setting by setting: (1 nM) 0.8%; (8.33 nM) 2.33%; (100 nM) 1.23%; (833.33 nM) 2.63%; (10000 nM) 1.27%.

With `CC(C)C(=O)c1c(C(C)C)nn2ccccc12` [ibudilast], the “inhibition” value (1 nM) was 2.15%; the “inhibition” value (8.33 nM) was 6.68%; the “inhibition” value (100 nM) was 5.43%; the “inhibition” value (833.33 nM) was 7.59%; the “inhibition” value (10000 nM) was 2.39%.

Take `N#Cc1ccc(N(Cc2ccc(Br)cc2)n2cnnc2)cc1`: the “inhibition” value reads like this: (1 nM) 1.03%; (8.33 nM) -0.63%; (100 nM) 3.36%; (833.33 nM) 2.99%; (10000 nM) -2.52%.

On to `Cn1cc(C(=O)C(=O)N[C@H]2CN3CCC2CC3)c2ccccc21`, for which the “inhibition” value reads like this: (1 nM) 0.78%; (8.33 nM) 1.33%; (100 nM) 0.72%; (833.33 nM) -1.49%; (10000 nM) 1.51%.

For the molecule `O=C1C2CC=CCC2C(=O)N1SC(Cl)(Cl)Cl` (stereo not given) [captan], the “inhibition” value was 1.85% (1 nM); 4.35% (8.33 nM); 4.16% (100 nM); 4.29% (833.33 nM); 7.49% (10000 nM).

Consider `CCCCOc1ccc(-c2cncc(C(=O)NCc3cccnc3N3CCOCC3)c2)cc1Cl`, for which the “inhibition” value was -0.69% (1 nM); -2.48% (8.33 nM); -0.55% (100 nM); -1.43% (833.33 nM); -3.95% (10000 nM).

For `N=C(Nc1ccccc1)Nc1ccccc1` [diphenylguanidine], the “inhibition” value by setting is: (1 nM) -3.55%; (8.33 nM) -2.37%; (100 nM) -2.77%; (833.33 nM) -0.58%; (10000 nM) 2.16%.

For the molecule `Nc1c(-c2cccc(C(F)(F)F)c2)nsc1C(=O)O` [amflutizole], the “inhibition” value (1 nM) was -1.13%; the “inhibition” value (8.33 nM) is 0.29%; the “inhibition” value (100 nM) was -1.28%; the “inhibition” value (833.33 nM) was 0.87%; the “inhibition” value (10000 nM) was 1.39%.
